Data reported in PubChem BioAssay.
Calls of active or inactive are those of the source. Unless noted, how the calls were made is not given here.

How the values were obtained:
[1] = resazurin metabolic signal in HepG2 cells – cell-based, resazurin fluorescence, 24 h, PK04 Diversity Set, profiling panel (AID 1172); conditions: HepG2 viability, higher = more signal; further: test concentration not given here
[2] = budding yeast growth changes without added modifier – OD600, strain BY4716, 24 h, basal condition, primary screen (AID 1173); conditions: S. cerevisiae BY4716 growth, OD600, 24 h; higher = more signal, called active from +8 up or from −8 down
[3] = viability profiling in MM1S myeloma cells – cell-based, resazurin fluorescence, basal, 24 h, PK04 Diversity Set, profiling panel (AID 1174); conditions: higher = more signal, called active from +8 up or from −8 down;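 further: MM1S multiple myeloma cell line; test concentration not given here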
[4] = biological target: Dihydroorotate dehydrogenase (quinone), mitochondrial (Plasmodium falciparum (isolate 3D7)) (UniProt Q08210); test: inhibition of P. falciparum DHODH – biochemical, C-terminal His tag, absorbance 600 nm, primary screen (AID 1175); conditions: PfDHODH enzyme, DCIP absorbance 600 nm; higher = more signal, called active from +8 up or from −8 down;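 further: recombinant parasite enzyme with a five histidine tag at its C terminus; test concentration not given here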
Sequence of Dihydroorotate dehydrogenase (quinone), mitochondrial (Plasmodium falciparum (isolate 3D7)) (Q08210 whole entry, looked up): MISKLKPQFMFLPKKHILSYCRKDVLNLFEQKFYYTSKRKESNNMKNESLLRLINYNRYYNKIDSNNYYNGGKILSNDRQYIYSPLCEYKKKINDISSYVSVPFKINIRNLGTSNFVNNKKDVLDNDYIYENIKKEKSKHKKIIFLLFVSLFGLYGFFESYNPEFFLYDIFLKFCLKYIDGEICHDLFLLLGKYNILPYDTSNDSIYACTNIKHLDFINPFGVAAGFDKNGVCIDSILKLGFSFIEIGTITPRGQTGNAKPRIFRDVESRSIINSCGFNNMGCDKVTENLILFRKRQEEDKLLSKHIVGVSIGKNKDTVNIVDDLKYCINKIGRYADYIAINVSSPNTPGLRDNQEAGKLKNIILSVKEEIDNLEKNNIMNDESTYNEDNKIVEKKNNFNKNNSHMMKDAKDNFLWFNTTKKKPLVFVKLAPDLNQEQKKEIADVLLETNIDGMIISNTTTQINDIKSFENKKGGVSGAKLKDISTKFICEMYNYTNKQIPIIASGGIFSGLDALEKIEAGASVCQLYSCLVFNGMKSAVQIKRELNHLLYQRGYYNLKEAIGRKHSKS

[5] = inhibition of PAO1 biofilm formation – strain PAO1, LB-PBS medium, absorbance 600 nm, primary screen (AID 1176); further: test concentration not given here; conditions: P. aeruginosa PAO1 growth/biofilm, A600, 12 h; higher = more signal
[6] = growth modulation of vineyard yeast isolate – strain RM11-1a, OD600, basal, 24 h, primary screen (AID 1177);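 further: cultures grown under basal conditions with no added stressor; test concentration not given here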; conditions: S. cerevisiae RM11-1a growth, OD600, 24 h; higher = more signal, called active from +8 up or from −8 down
[7] = growth of efflux-deficient E. coli DRC39 – strain DRC39, OD650, 24 h, E. coli filamentation inducers, primary screen (AID 1178);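 further: growth measured as culture turbidity by optical density at 650 nm; test concentration not given here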; conditions: E. coli DRC39 acrAB, higher = more signal, called active from +8 up or from −8 down
[8] = growth of efflux-deficient E. coli DRC39 – strain DRC39, OD650, 48 h, E. coli filamentation inducers, primary screen (AID 1179);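 further: screen aims at cell division blockers that make cells filament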; conditions: E. coli DRC39 delta-acrAB growth, higher = more signal, called active from +8 up or from −8 down
[9] = viability profiling in RPMI8226 myeloma cells – cell-based, resazurin fluorescence, basal, 24 h, PK04 Diversity Set, profiling panel (AID 1180); conditions: higher = more signal;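 further: RPMI8826 multiple myeloma cell line at 5000 cells per well; test concentration not given here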
[10] = biological target: E3 ubiquitin-protein ligase XIAP (Homo sapiens) (UniProt P98170); test: small molecules binding XIAP protein – biophysical, small-molecule microarray, fluorescence 635 nm, primary screen (AID 1181); conditions: higher = more signal;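 further: score merges 667 nm emission and signal to noise over triplicate slides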
Sequence of E3 ubiquitin-protein ligase XIAP (Homo sapiens) (P98170 whole entry, looked up): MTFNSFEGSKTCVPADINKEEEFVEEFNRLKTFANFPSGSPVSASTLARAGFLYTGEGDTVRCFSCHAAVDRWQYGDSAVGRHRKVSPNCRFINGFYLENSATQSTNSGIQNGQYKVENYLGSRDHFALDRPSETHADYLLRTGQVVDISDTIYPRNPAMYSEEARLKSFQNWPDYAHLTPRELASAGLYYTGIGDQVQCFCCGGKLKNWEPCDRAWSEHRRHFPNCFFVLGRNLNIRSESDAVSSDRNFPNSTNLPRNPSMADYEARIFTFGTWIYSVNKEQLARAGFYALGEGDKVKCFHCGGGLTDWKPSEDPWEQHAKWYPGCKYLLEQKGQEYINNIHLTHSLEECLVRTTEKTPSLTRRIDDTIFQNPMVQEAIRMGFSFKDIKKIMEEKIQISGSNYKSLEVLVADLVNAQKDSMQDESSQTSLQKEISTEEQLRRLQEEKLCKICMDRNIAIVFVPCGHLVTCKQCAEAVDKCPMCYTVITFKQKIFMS

Compound	z-score [1]	z-score [2]	z-score [3]	composite z-score [4]	z-score [5]	z-score [6]	z-score [7]	z-score [8]	z-score [9]	composite z-score [10]
O=C1C=C[C@@H](O)[C@@H]2[C@@H]3C(=O)N(Cc4ccccc4)C(=O)[C@@H]3CC[C@@H]12	-0.178	-0.459 (inactive)	0.183 (inactive)	-0.136 (inactive)	0.647 (inactive)	-0.83 (inactive)	0.479 (inactive)	0.116 (inactive)	-0.242	-0.0566
O=C1C[C@@H](O)[C@@H](O)[C@@H]2[C@@H]3C(=O)N(C4CCCCC4)C(=O)[C@@H]3CC[C@@H]12	-0.432	0.133 (inactive)	-0.262 (inactive)	-0.506 (inactive)	-1.13 (inactive)	0.356 (inactive)	-0.574 (inactive)	-0.354 (inactive)	-0.27	0.333
COC(=O)CC=C[C@@H](C)[C@@H](C=NOC[C@@H](O)COCc1ccco1)OC	-0.195	-0.656 (inactive)	-0.45 (inactive)	-0.527 (inactive)	-1.23 (inactive)	0.12 (inactive)	0.539 (inactive)	0.803 (inactive)	0.11	0.0345
O=C1[C@H]2[C@H]3[C@H](O)[C@H](O)CC(=NO[C@@H]4O[C@H](CO)[C@@H](O)[C@H](O)[C@H]4O)[C@@H]3CC[C@H]2C(=O)N1c1cccc(Oc2ccccc2)c1	0.647	0.0857 (inactive)	-0.602 (inactive)	-0.111 (inactive)	-0.343 (inactive)	0.0867 (inactive)	-0.492 (inactive)	-0.961 (inactive)	0.279	-0.124
O=C1CCCC=C1C(O)COCc1ccccc1 (stereo not given)	-0.178	-0.971 (inactive)	-0.155 (inactive)	0.438 (inactive)	0.402 (inactive)	0.902 (inactive)	-0.227 (inactive)	-0.477 (inactive)	0.13	-0.02
CO[C@@H](C1CCCCC1)[C@@H](C)[C@H](OCc1cccc(Br)c1)[C@@H](C)CO	0.414	-2.13 (inactive)	-0.885 (inactive)	0.0434 (inactive)	-0.127 (inactive)	-0.0839 (inactive)	-0.275 (inactive)	-0.776 (inactive)	-0.835	-0.16
CC(=O)OC[C@H]1O[C@H](CC=NO[C@@H](C)c2cc(-c3c(C)cc(C)cc3C)no2)C=C[C@@H]1OC(C)=O	-0.583	0.493 (inactive)	-0.523 (inactive)	0.272 (inactive)	-1.17 (inactive)	0.142 (inactive)	0.165 (inactive)	0.105 (inactive)	0.138	-0.126
CCN1C(=O)[C@H]2[C@H]3[C@H](O)[C@H](O)CC(=NO[C@H](C)c4cn([C@@H]5COC[C@H]5O)nn4)[C@@H]3CC[C@H]2C1=O	-1.28	1.15 (inactive)	-0.917 (inactive)	0.871 (inactive)	1.46 (inactive)	0.539 (inactive)	0.319 (inactive)	-0.787 (inactive)	-0.767	-0.124
CC(CCN1CCCc2nc(C)c(C)cc21)=NO[C@H](C)c1cn([C@H](CO)Cc2ccccc2)nn1	-0.325	0.454 (inactive)	0.307 (inactive)	1.27 (inactive)	-0.291 (inactive)	0.512 (inactive)	-0.801 (inactive)	-0.922 (inactive)	0.0883	0.0015
CCOC(=O)CCN1C(=O)[C@H]2[C@H]3[C@H](O)[C@H](O)CC(=NOCC(C)C)[C@@H]3CC[C@H]2C1=O	-0.452	-0.824 (inactive)	-0.665 (inactive)	-0.449 (inactive)	0.377 (inactive)	-0.992 (inactive)	-0.268 (inactive)	-0.321 (inactive)	-0.889	0.0819
COCC#Cc1ccc([C@@H]2N[C@H](C(=O)O)CC[C@H]2C)cc1	-0.041	-1.71 (inactive)	0.525 (inactive)	-1.53 (inactive)	0.143 (inactive)	-2.45 (inactive)	0.966 (inactive)	-0.94 (inactive)	-0.293	-0.416
COc1ccc(COC(=O)NN=C2C[C@@H](O)[C@@H](O)[C@@H]3[C@@H]4C(=O)N([C@@H](C)c5ccccc5)C(=O)[C@@H]4CC[C@H]23)cc1	0.453	-0.111 (inactive)	0.334 (inactive)	-0.308 (inactive)	0.683 (inactive)	-0.677 (inactive)	-0.267 (inactive)	0.197 (inactive)	0.818	0.0193
CCN1C(=O)[C@H]2[C@H]3[C@H](O)[C@H](O)CC(=NOC[C@@H](O)COCc4ccco4)[C@H]3CC[C@H]2C1=O	-0.92	-0.54 (inactive)	-0.809 (inactive)	-0.164 (inactive)	-0.425 (inactive)	-0.178 (inactive)	-0.0557 (inactive)	0.322 (inactive)	-1.23	-0.0948
CO[C@H]1COC(=O)CCC[C@H](C)[C@@H](OC)COC(=O)CC=C[C@@H]1C	0.367	-0.721 (inactive)	-1.18 (inactive)	-1.58 (inactive)	-0.339 (inactive)	-1.02 (inactive)	0.42 (inactive)	0.0526 (inactive)	1.07	0.0029
CCOC(=O)CCN1C(=O)[C@H]2[C@H]3[C@H](O)[C@H](O)CC(=NNC(=O)OCc4ccccc4)[C@H]3CC[C@H]2C1=O	-0.0842	-0.712 (inactive)	-0.364 (inactive)	-0.192 (inactive)	1.1 (inactive)	-1.26 (inactive)	-0.213 (inactive)	-0.354 (inactive)	0.0536	-0.163
CON=C(C)CCC(=O)OC[C@H]1O[C@H](C#Cc2ccccc2)C=C[C@@H]1Oc1ccc(C)cc1	-0.118	-0.944 (inactive)	-0.642 (inactive)	0.444 (inactive)	0.298 (inactive)	0.888 (inactive)	0.556 (inactive)	-1.88 (inactive)	-0.549	0.289
COC(=O)[C@H](C)NC(=O)CCC1CC(OC(=O)NCCc2ccc(F)cc2)CC2(CCCC(COC(=O)NCCc3ccccc3OC)O2)O1 (stereo not given in full)	0.185	0.292 (inactive)	0.173 (inactive)	0.098 (inactive)	0.119 (inactive)	0.878 (inactive)	0.636 (inactive)	-0.487 (inactive)	0.833	-0.0615
C[C@H]1CC[C@H]2C(=O)N[C@H](Cc3ccccc3)C(=O)N2[C@@H]1c1ccccc1	-0.69	-0.512 (inactive)	-0.322 (inactive)	0.868 (inactive)	-0.327 (inactive)	0.0033 (inactive)	0.718 (inactive)	0.295 (inactive)	-0.142	-0.24
COc1ccc(COC(=O)NN=C2C[C@@H](O)[C@@H](O)[C@@H]3[C@@H]4C(=O)N([C@@H](C)c5ccccc5)C(=O)[C@@H]4CC[C@@H]23)cc1	-0.295	0.501 (inactive)	-0.525 (inactive)	-0.194 (inactive)	-0.0363 (inactive)	-0.887 (inactive)	0.0247 (inactive)	0.528 (inactive)	-0.521	-0.126
CCOC(=O)[C@H](Cc1ccccc1)NC(=O)CCC1CC(OC(=O)NCc2cccc3ccccc23)CC2(CCCC(COC(=O)NCCc3ccccc3OC)O2)O1 (stereo not given in full)	0.942	-1.14 (inactive)	0.179 (inactive)	-0.561 (inactive)	0.86 (inactive)	0.166 (inactive)	0.122 (inactive)	0.0971 (inactive)	0.0498	-0.194
COC(=O)[C@@H]1CC[C@H](C)[C@@H](c2ccc(Br)cc2)N1C(=O)C(F)(F)F	0.0841	-0.475 (inactive)	0.27 (inactive)	0.724 (inactive)	0.213 (inactive)	1.21 (inactive)	-0.0765 (inactive)	-0.204 (inactive)	0.399	0.0225
O=C1C2=CC[C@H]3C(=O)N(Cc4ccccc4)C(=O)[C@H]3[C@H]2[C@H](O)[C@@H]2O[C@H]12	0.35	-2.16 (inactive)	-5.73 (inactive)	-1.59 (inactive)	0.0821 (inactive)	-1.22 (inactive)	-0.416 (inactive)	-0.425 (inactive)	-3.38	0.0006
CCOC(=O)NN=C1C[C@@H](O)[C@@H](O)[C@@H]2[C@@H]3C(=O)N(c4ccc(F)cc4F)C(=O)[C@@H]3CC[C@H]12	0.99	-0.468 (inactive)	1.44 (inactive)	-2.51 (inactive)	0.614 (inactive)	-0.738 (inactive)	0.284 (inactive)	0.498 (inactive)	0.241	-0.176
COc1ccc(OC[C@@H]2CC3[C@@H](c4ccc(Br)cc4)[C@H](C)CC[C@H]3C(=O)O2)cc1 (stereo not given in full)	0.527	-0.845 (inactive)	0.364 (inactive)	0.301 (inactive)	-0.315 (inactive)	0.0086 (inactive)	-0.941 (inactive)	-1.58 (inactive)	1.04	0.326
